About 83,000 compounds went through this panel and 20% of them were active in at least one assay; those are over-represented in the sample as a whole.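 96-well plates, one dose, 48 hours. Percent growth reported; active if below 10.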 Calls of active or inactive are those of the source.
Each compound was assayed on HL-60(TB) leukemia (assay: NCI-60 one-dose screen, 48 h (100 = growth as untreated, 0 = no growth, -100 = all killed)). Conditions: 10 µM unless noted.
With `Nc1nnc(-c2c[nH]c3ncc(Br)cc23)c(-c2c[nH]c3ccc(Br)cc23)n1` the growth was 11.2% (inactive). With `COc1cc(C2CC(c3ccccc3)=Nc3c(N)nc(N)nc3N2)ccc1Oc1nc(Nc2ccc(F)cc2)nc(N(C)C)n1` (stereo unspecified) the growth was 26.1% (inactive). With `COc1ccc(C(=O)Nc2ccc(-c3ccc4c(c3)NC(=O)/C4=C\c3ccc[nH]3)cc2)cc1` the growth was 89.6% (inactive). `Cn1cc(-c2cc(N)n3nc(-c4c[nH]c5ccccc45)cc3n2)c2cc(Cl)ccc21` was tested, and the growth was -16.2% (active). `Brc1ccc(/C=C/c2n(Cc3ccc4ccccc4c3)c3ccccc3[n+]2Cc2ccc3ccccc3c2)cc1` was tested, and the growth was -48.7% (active). For `COc1ccc(NC(=O)Cn2c(O)c(N=Nc3ccc(S(N)(=O)=O)cc3)c3ccccc32)cc1`, the growth was 96.9% (inactive).
